High-throughput results from PubChem.
Shown are actives, neighbours in structure and some others; about 12% of the full set was active somewhere.
JMJD2A Tudor – blocks the human JMJD2A Tudor domain; O75164; AlphaScreen JMJD2A-Tudor / H3K4me3 peptide binding; Potency, µM (series often up to 114 µM), usual class: inhibitors; 390,000 tested, 4.4% active; AID 504339; further: nearly all actives have a fitted effect of over 50% in size
G9a inh – inhibitors of human histone lysine methyltransferase G9a; Q96KQ7; G9a H3K9 monomethylation, AlphaScreen, 2 h; Potency, µM (titrated, usually from 102 µM), most hits filed as inhibitors; 350,000 tested, 8.8% active; further: nearly all actives have a fitted effect of over 75% in size
Target sequence (Q96KQ7 913-1193 limits assumed): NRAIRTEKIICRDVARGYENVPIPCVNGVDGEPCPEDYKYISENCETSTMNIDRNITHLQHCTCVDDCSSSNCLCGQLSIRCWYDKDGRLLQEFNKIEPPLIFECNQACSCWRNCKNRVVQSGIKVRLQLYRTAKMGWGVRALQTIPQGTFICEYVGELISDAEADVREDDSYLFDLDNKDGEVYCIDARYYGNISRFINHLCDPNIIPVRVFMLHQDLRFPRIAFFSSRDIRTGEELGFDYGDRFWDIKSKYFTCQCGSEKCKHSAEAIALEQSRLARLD
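Using a bead-based AlphaScreen, monomethylated H3K9 product from 2 h room-temperature reactions (G9a 20 nM, peptide 500 nM, SAM 20 uM) was detected with 0.5 ug/mL rabbit anti-H3K9me1 antibody.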
PLK1 PBD block – PLK1 (human) polo-box domain binding inhibition. P53350. Plk1 PBD binding of FITC phosphopeptide, fluorescence polarization. Potency, µM, actives largely listed as inhibitors. 360,000 tested, 2.8% active; further: series mostly up to about 57 µM; nearly all actives have a fitted effect of over 65% in size
PI5P4Ka inh – blocks human PI5P4K alpha kinase activity; P48426; max response, %; PI5P4Kalpha enzyme, ADP-Glo luminescence, 60 min; hits give low values; AID 652105; 330,000 tested, 1.2% active; active means max response of -50% or lower; inconclusive means between -30% and -50%; inactive means -30% or higher; further: value at the top dose of about 77 µM
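ADP-Glo luminescence end-point after a 60 min room-temperature kinase reaction. PI5P4Kalpha and substrate in HEPES pH 7.4 buffer with EGTA, 0.1% CHAPS and 5% DMSO; ATP at 5 microM final.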
BAZ2B inh – BAZ2B (human) inhibition. Q9UIF8. AlphaScreen BAZ2B-H3K14Ac peptide displacement. Potency, µM (titrated, usually from 114 µM), most hits filed as inhibitors. 360,000 tested, 4.4% active. AID 504333; further: nearly all actives have a fitted effect of over 60% in size
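Multi-concentration screen (max 110 uM) measuring displacement of acetylated histone H3 peptide from BAZ2B by AlphaScreen, using 50 nM protein, 50 nM peptide and 10 ug/mL streptavidin donor plus Ni-chelate acceptor beads.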
HP1b chromo inh – HP1-beta chromodomain-methylated histone interaction inhibition | P83916 | AID 540317 | 390,000 tested, 0.56% active | AlphaScreen HP1-beta / biotin-H3K9me3 peptide binding | Potency, µM (titrated, usually from 114 µM), actives largely listed as inhibitors; further: nearly all actives have a fitted effect of over 70% in size
Target sequence (P83916 whole entry, looked up): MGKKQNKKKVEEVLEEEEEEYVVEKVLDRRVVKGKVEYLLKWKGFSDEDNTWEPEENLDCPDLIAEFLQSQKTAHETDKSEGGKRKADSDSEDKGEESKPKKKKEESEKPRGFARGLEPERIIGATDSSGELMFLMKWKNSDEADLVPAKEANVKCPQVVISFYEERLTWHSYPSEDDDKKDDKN
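HP1-beta protein (50 nM final) preincubated 30 min at room temperature with biotinylated H3(1-18)K9me3 peptide (50 nM) in PBS pH 7.4, 0.01% Tween-20, then compound added for 30 min. AlphaScreen streptavidin donor/nickel chelate acceptor beads (10 ug/mL final), 30 min dark, luminescence read.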
Each line names hits and unclear results; the compound was inactive in the other large screens. Unless noted, the call rests on the fitted dose curve; in most records, active means well fitted curve in the direction sought with a large enough effect; inconclusive means small, poorly fitted or top-dose-only effect, or another doubt; inactive means no such curve, though single readings can be large; an effect the other way counts as inactive or inconclusive.

Cn1c(N)c(C(=O)COC(=O)C2Cc3ccccc3CN2S(C)(=O)=O)c(=O)n(C)c1=O (centres undefined)	PI5P4Ka inh -61 (no result: JMJD2A Tudor, G9a inh, BAZ2B inh, HP1b chromo inh)
COC(=O)Cc1c(C)c2ccc(OCc3nn[nH]n3)cc2oc1=O	G9a inh inconclusive (no result: PI5P4Ka inh)
CC(C)S(=O)(=O)c1cnc(-c2ccccn2)nc1N	JMJD2A Tudor 50.1µM, BAZ2B inh 56.2µM
COc1cccc(CNS(=O)(=O)c2c(C(=O)N3CCCCCC3)c(C)n(C)c2C)c1	JMJD2A Tudor 22.4µM, PLK1 PBD block 26.7µM
CCOC1=C2[C@H](c3ccc(CC)cc3)N(S(=O)(=O)c3ccc(C)cc3)C[C@H]2n2c(=O)n(-c3ccccc3)c(=O)n2C1	none (no result: JMJD2A Tudor, G9a inh, BAZ2B inh, HP1b chromo inh)
Cc1cc(=O)[nH]c2nnc(-c3ccc(Cl)cc3)n12	PI5P4Ka inh inconclusive
COc1cccc(CNC(=O)c2cc(=O)[nH]c3ccc(S(=O)(=O)N4CCCC4)cc23)c1	none (no result: PLK1 PBD block, PI5P4Ka inh)
CC(C)CC(NC(=O)C(NC(=O)C1CCC(=O)N1C(=O)OCc1ccccc1)C(C)C)C(=O)N1CCCC1C(N)=O (centres undefined)	none
Cn1ccc(C(=O)Nc2sc3c(c2C#N)CCC3)n1	G9a inh 35µM, PLK1 PBD block inconclusive, BAZ2B inh inconclusive
CN1c2ccccc2-c2nc(SCC(=O)Nc3ccccc3C(F)(F)F)ncc2S1(=O)=O	none (no result: PLK1 PBD block, PI5P4Ka inh)
O=C1C(=O)N(c2ccccc2)C(c2ccccc2[N+](=O)[O-])/C1=C(\O)c1ccccc1 (centres undefined)	G9a inh inconclusive, BAZ2B inh inconclusive, HP1b chromo inh inconclusive
N#Cc1ccsc1NC(=O)CSc1nnnn1-c1ccc(O)cc1	PI5P4Ka inh -61, BAZ2B inh inconclusive (no result: G9a inh)
CC(=O)Nc1sc(N/N=C\c2cccc(Cl)c2)nc1-c1cccs1	JMJD2A Tudor inconclusive, G9a inh 10µM, PLK1 PBD block inconclusive, HP1b chromo inh inconclusive
COc1ccc(/C=C2/S/C(=N/S(=O)(=O)Cc3ccccc3)NC2=O)cc1OC	none (no result: G9a inh)
O=C(C1=C(O)C(=O)N(c2ncccn2)C1c1ccc(Cl)c(Cl)c1)c1ccco1 (centres undefined)	JMJD2A Tudor 7.1µM, G9a inh 40µM, BAZ2B inh 79µM, HP1b chromo inh inconclusive (no result: PI5P4Ka inh)
C=CC[n+]1c(-c2ccc(Cl)cc2Cl)csc1Nc1ccc(NC(C)=O)cc1	JMJD2A Tudor 28µM, G9a inh 40µM, BAZ2B inh 28µM, HP1b chromo inh inconclusive
Cc1cc(=O)[nH]c(-n2[nH]c(C)cc2=O)n1	JMJD2A Tudor 44.7µM, BAZ2B inh 11.2µM
COc1ccc(CCNC2CC(C)N(C)CC2C)cc1OC (centres undefined)	G9a inh 45µM (no result: PI5P4Ka inh)
Nc1ccc(C=C2C=Cc3ccccc32)cc1	JMJD2A Tudor 35µM, HP1b chromo inh inconclusive (no result: G9a inh, BAZ2B inh)
NCC(=O)Nc1cccc(-c2nn3c(=O)cc(N4CCNCC4)nc3s2)c1	none (no result: G9a inh, PLK1 PBD block, PI5P4Ka inh, BAZ2B inh, HP1b chromo inh)
COc1ccc2c(c1)cc(C(=O)N/N=C/c1c(O)c(C(=O)O)cc3ccccc13)n2C	JMJD2A Tudor inconclusive, PLK1 PBD block inconclusive, PI5P4Ka inh -66
CCc1ccc(C(=O)Cn2ccsc2=N)cc1	G9a inh 50µM, BAZ2B inh inconclusive
O=C(CSc1nc(-c2ccc(F)cc2)[nH]c1-c1ccccc1)NCC1CCCO1 (centres undefined)	BAZ2B inh inconclusive (no result: PLK1 PBD block, PI5P4Ka inh)
Cc1csc(=O)n1CCC(=O)OCC(=O)NNC(=O)c1ccc(Cl)cc1	G9a inh 44.7µM, PLK1 PBD block inconclusive
CC1=NN(c2ccccc2)C(=O)/C1=C\c1cn(C)c2ccccc12	JMJD2A Tudor 8.9µM, G9a inh 11µM, BAZ2B inh 3.5µM, HP1b chromo inh 16µM
CC(Sc1nn(-c2ccc(F)cc2)c(=S)s1)C(=O)c1c(N)n(C)c(=O)n(C)c1=O (centres undefined)	G9a inh 50µM
Cc1ccsc1/C=N/n1c(COc2ccccc2)n[nH]c1=S	JMJD2A Tudor inconclusive, G9a inh 0.89µM, PLK1 PBD block inconclusive
COCCN=C1NN=C(c2ccc(NC(C)=O)cc2)CS1	G9a inh inconclusive, PLK1 PBD block inconclusive
Cc1cc2c(OCC(O)CNC3CCCCC3)cccc2[nH]1 (centres undefined)	JMJD2A Tudor inconclusive, G9a inh inconclusive
CCCNc1[nH]c(=O)n(C)c(=O)c1N=O	JMJD2A Tudor 50.1µM, G9a inh 39.8µM, PI5P4Ka inh inconclusive
Cn1c(SCc2ccccc2)nnc1C1CCCNC1 (centres undefined)	JMJD2A Tudor inconclusive, G9a inh inconclusive, BAZ2B inh inconclusive
CCOC(=O)c1sc(=S)[nH]c1C	JMJD2A Tudor 14µM, HP1b chromo inh inconclusive (no result: G9a inh, BAZ2B inh)
O=C(CNc1cc(S(=O)(=O)N2CCOCC2)ccc1N1CCCC1)N1CCc2ccccc21	JMJD2A Tudor inconclusive, G9a inh 35.5µM, BAZ2B inh inconclusive
CN1CCN(C(=O)c2ccc(S(=O)(=O)N(C)c3ccccc3)cc2)CC1	none (no result: JMJD2A Tudor, G9a inh, BAZ2B inh, HP1b chromo inh)
CC(C)CNC(=O)C1(C)CCCN1C(=O)c1ccc2c(c1)CCO2 (centres undefined)	none (no result: JMJD2A Tudor, G9a inh, BAZ2B inh, HP1b chromo inh)
Cc1cccnc1NC(=S)NC(=O)/C=C/c1ccco1	G9a inh 31.6µM
CCOC(=O)c1ccc(S(=O)(=O)NNC(=O)COc2cccc(C)c2)cc1	PLK1 PBD block inconclusive
C#CCOCCOCCOCCNc1nc(N2CCN(C(=O)CCCCCCCCCCNC(=O)Cn3cc(C[C@@H](C)O)nn3)CC2)nc(N2CCN(C(=O)CCCCCCCCCCNC(=O)[C@H](CCCN=C(N)N)n3cc(C[C@@H](C)CC)nn3)CC2)n1	JMJD2A Tudor 45µM, PI5P4Ka inh -76, BAZ2B inh inconclusive, HP1b chromo inh inconclusive
Cc1cc(C)c(C)c(S(=O)(=O)Nc2ccc3cn[nH]c3c2)c1C	none
CC(=O)N1C(=O)C2(C(C#N)=C(N)Oc3n[nH]c(-c4ccccn4)c32)c2ccccc21 (centres undefined)	PLK1 PBD block 24µM, PI5P4Ka inh inconclusive
CS(=O)(=O)c1ccc2nc(NC(=O)C3CCCO3)sc2c1 (centres undefined)	PLK1 PBD block inconclusive, PI5P4Ka inh inconclusive
CC(C)(C)OC(=O)N1CCC(c2c(C(=O)NCC3CCN(C4CCCC4)C3)cnn2-c2ccccc2Cl)CC1 (centres undefined)	G9a inh 71µM
C#CCOCCOCCOCCNc1nc(N2CCOCC2)nc(N2CCN(C(=O)[C@H](CC(N)=O)n3cc([C@@H](N)C(C)C)nn3)CC2)n1	none (no result: G9a inh, BAZ2B inh)
N/C(=N\OS(=O)(=O)c1ccc(Cl)cc1)c1ccncc1	G9a inh 2.5µM (no result: PI5P4Ka inh)
COc1cc(/C=N/O)ccc1OCc1ccc(Cl)cc1	none (no result: JMJD2A Tudor, G9a inh, PLK1 PBD block, PI5P4Ka inh, HP1b chromo inh)
Cc1ccc(C)c(OCCn2c(-c3ccc(Cl)cc3)nc3ccccc3c2=O)c1C	none (no result: PLK1 PBD block, PI5P4Ka inh)
CC(C)(C)NC(=O)C(c1ccccc1)N(C(=O)CNC(=O)c1cccs1)c1cccnc1 (centres undefined)	none
CCOC(=O)C1=C(C)N=c2s/c(=C/c3cccc([N+](=O)[O-])c3O)c(=O)n2C1c1ccccc1 (centres undefined)	JMJD2A Tudor 28µM, G9a inh 2µM, PLK1 PBD block 19µM, PI5P4Ka inh -55, BAZ2B inh 7.1µM, HP1b chromo inh 14µM
COc1ccc(CCN2C(=O)CC(Nc3ccc(N4CCOCC4)cc3)C2=O)cc1OC (centres undefined)	JMJD2A Tudor inconclusive, G9a inh 14µM, BAZ2B inh 45µM
COc1ccc(Cn2c(C(=O)O)c(CNCc3ccc(SC)cc3)c3ccc(OC)cc32)cc1	BAZ2B inh inconclusive (no result: PLK1 PBD block, PI5P4Ka inh)
CCCn1c(=S)[nH]c2cc(Cl)ccc21	G9a inh inconclusive, PLK1 PBD block 15µM
COc1ccccc1OCC(=O)N/N=C/c1cccc2cccnc12	JMJD2A Tudor 56µM, BAZ2B inh 35µM (no result: G9a inh)
